# Data: the supplement of paper PMC8728848
# Shown is part of a subset that was picked to be rich in the strongest signals.
# Columns and labels:
# Test in all cases: glycan array binding signal (z-score within array); higher = stronger binding
# Details in all cases: glycan notation: IUPAC condensed, linker removed
# [1] = molecular target: Kdn(a2-3)Gal(b1-3)GalNAc
# How it was run: (§1)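 The binding signal is a Z-score computed within each array. Data were drawn from 3228 arrays in the Consortium for Functional Glycomics database, restricted to those with a known protein sequence. Scores were averaged over arrays of the same protein sequence at different concentrations or buffers, and over linkers, and negative values can be taken as non-binding.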
# [2] = molecular target: Man(a1-2)Man(a1-6)[Man(a1-3)]Man(a1-6)[Man(a1-2)Man(a1-2)Man(a1-3)]Man(b1-4)GlcNAc(b1-4)GlcNAc
# How it was run: as §1
# [3] = molecular target: Neu5Ac(a2-3)Gal(b1-3)GalNAc6S
# How it was run: as §1
# [4] = molecular target: Neu5Ac(a2-3)Gal(b1-3)GlcNAc(b1-3)GalNAc
# How it was run: as §1
# [5] = molecular target: Neu5Ac(a2-3)Gal(b1-4)GlcNAc(b1-2)Man(a1-3)[GlcNAc(b1-4)][Neu5Ac(a2-3)Gal(b1-4)GlcNAc(b1-2)Man(a1-6)]Man(b1-4)GlcNAc(b1-4)GlcNAc
# How it was run: as §1
# [6] = molecular target: Neu5Ac(a2-3)Gal(b1-4)GlcNAc(b1-2)[Neu5Ac(a2-3)Gal(b1-4)GlcNAc(b1-6)]Man(a1-6)[Neu5Ac(a2-3)Gal(b1-4)GlcNAc(b1-2)Man(a1-3)][GlcNAc(b1-4)]Man(b1-4)GlcNAc(b1-4)GlcNAc
# How it was run: as §1
# [7] = molecular target: Neu5Ac(a2-3)Gal(b1-4)GlcNAc(b1-3)Gal(b1-3)GlcNAc
# How it was run: as §1
# [8] = molecular target: Neu5Ac(a2-3)[GalNAc(b1-4)]Gal(b1-4)GlcNAc(b1-3)GalNAc
# How it was run: as §1
# [9] = molecular target: Neu5Ac(a2-6)Gal(b1-4)GlcNAc(b1-2)Man(a1-3)[GlcNAc(b1-2)Man(a1-6)]Man(b1-4)GlcNAc(b1-4)GlcNAc
# How it was run: as §1
# [10] = molecular target: Neu5Ac(a2-6)Gal(b1-4)GlcNAc(b1-2)Man(a1-3)[Neu5Ac(a2-6)Gal(b1-4)GlcNAc(b1-2)Man(a1-6)]Man(b1-4)GlcNAc(b1-4)[Fuc(a1-6)]GlcNAc
# How it was run: as §1
# [11] = molecular target: Neu5Ac(a2-6)GalNAc
# How it was run: as §1
# [12] = molecular target: Neu5Ac(a2-8)Neu5Ac(a2-3)Gal(b1-4)Glc
# How it was run: as §1
# [13] = molecular target: Neu5Gc(a2-3)Gal(b1-4)Glc
# How it was run: as §1
# [14] = molecular target: Fuc(a1-2)Gal(b1-3)GalNAc(b1-3)Gal(a1-4)Gal(b1-4)Glc
# How it was run: as §1
# [15] = molecular target: Fuc(a1-2)Gal(b1-3)GlcNAc(b1-3)[Neu5Ac(a2-6)Gal(b1-4)GlcNAc(b1-6)]Gal(b1-4)Glc
# How it was run: as §1
# [16] = molecular target: Fuc(a1-2)Gal(b1-4)[Fuc(a1-3)]GlcNAc(b1-2)Man(a1-3)[Fuc(a1-2)Gal(b1-4)[Fuc(a1-3)]GlcNAc(b1-2)Man(a1-6)]Man(b1-4)GlcNAc(b1-4)GlcNAc
# How it was run: as §1
# [17] = molecular target: Fuc(a1-2)[Gal(a1-3)]Gal(b1-4)Glc
# How it was run: as §1
# [18] = molecular target: Fuc(a1-2)[GalNAc(a1-3)]Gal(b1-3)GalNAc(a1-3)[Fuc(a1-2)]Gal(b1-4)GlcNAc
# How it was run: as §1
# [19] = molecular target: Fuc(a1-2)[GalNAc(a1-3)]Gal(b1-3)GlcNAc
# How it was run: as §1
# [20] = molecular target: Fuc(a1-3)[Gal(b1-4)]Glc6S
# How it was run: as §1
# [21] = molecular target: Gal(b1-3)Gal(b1-4)GlcNAc(b1-2)Man(a1-3)[Gal(b1-3)Gal(b1-4)GlcNAc(b1-2)Man(a1-6)]Man(b1-4)GlcNAc(b1-4)GlcNAc
# How it was run: as §1
# [22] = molecular target: Gal(b1-3)[Fuc(a1-4)]GlcNAc
# How it was run: as §1
# [23] = molecular target: Gal(b1-3)[Neu5Ac(a2-6)]GalNAc
# How it was run: as §1
# [24] = molecular target: Gal(b1-4)GlcNAc
# How it was run: as §1
# [25] = molecular target: Gal(b1-4)GlcNAc(b1-2)Man(a1-3)Man(b1-4)GlcNAc(b1-4)GlcNAc
# How it was run: as §1
# [26] = molecular target: Gal(b1-4)GlcNAc(b1-2)Man(a1-3)[GlcNAc(b1-2)Man(a1-6)]Man(b1-4)GlcNAc(b1-4)GlcNAc
# How it was run: as §1
# [27] = molecular target: Gal(b1-4)GlcNAc(b1-2)[Gal(b1-4)GlcNAc(b1-4)]Man(a1-3)[GlcNAc(b1-4)][Gal(b1-4)GlcNAc(b1-2)Man(a1-6)]Man(b1-4)GlcNAc(b1-4)GlcNAc
# How it was run: as §1
# [28] = molecular target: Gal(b1-4)GlcNAc(b1-2)[Gal(b1-4)GlcNAc(b1-4)]Man(a1-3)[GlcNAc(b1-4)][Gal(b1-4)GlcNAc(b1-2)[Gal(b1-4)GlcNAc(b1-6)]Man(a1-6)]Man(b1-4)GlcNAc(b1-4)GlcNAc
# How it was run: as §1
# [29] = molecular target: Gal(b1-4)GlcNAc(b1-2)[Gal(b1-4)GlcNAc(b1-6)]Man(a1-6)[GlcNAc(b1-4)][Gal(b1-4)GlcNAc(b1-2)Man(a1-3)]Man(b1-4)GlcNAc(b1-4)GlcNAc
# How it was run: as §1
# [30] = molecular target: Gal(b1-4)GlcNAc(b1-3)GalNAc
# How it was run: as §1
# [31] = molecular target: Gal(b1-4)GlcNAc(b1-3)[Gal(b1-4)GlcNAc(b1-6)]Gal(b1-4)GlcNAc
# How it was run: as §1
# [32] = molecular target: Gal(b1-4)GlcNAc(b1-3)[Gal(b1-4)GlcNAc(b1-6)]GalNAc
# How it was run: as §1
# [33] = molecular target: GalNAc(a1-3)GalNAc(b1-3)Gal(a1-4)Gal(b1-4)Glc
# How it was run: as §1
# [34] = molecular target: GlcNAc(b1-2)Man(a1-3)[GlcNAc(b1-4)][GlcNAc(b1-2)Man(a1-6)]Man(b1-4)GlcNAc(b1-4)GlcNAc
# How it was run: as §1
# [35] = molecular target: GlcNAc(b1-3)[GlcNAc(b1-6)]GlcNAc(b1-4)GlcNAc
# How it was run: as §1
# [36] = molecular target: GlcNAc(b1-4)[GlcNAc(b1-6)]GalNAc
# How it was run: as §1
# [37] = molecular target: GlcNAc6S(b1-3)Gal(b1-4)GlcNAc
# How it was run: as §1
# [38] = molecular target: Man(a1-2)Man(a1-2)Man(a1-6)[Man(a1-3)]Man
# How it was run: as §1
# [39] = molecular target: Man(a1-2)Man(a1-3)[Man(a1-2)Man(a1-6)]Man
# How it was run: as §1
# [40] = molecular target: Man(a1-2)Man(a1-3)[Man(a1-2)Man(a1-6)]Man(a1-6)[Man(a1-2)Man(a1-2)Man(a1-3)]Man
# How it was run: as §1
# [41] = molecular target: Man(a1-2)Man(a1-3)[Man(a1-2)Man(a1-6)]Man(a1-6)[Man(a1-2)Man(a1-2)Man(a1-3)]Man(b1-4)GlcNAc(b1-4)GlcNAc
# How it was run: as §1
# [42] = molecular target: Man(a1-2)Man(a1-6)[Man(a1-3)]Man(a1-6)[Man(a1-2)Man(a1-2)Man(a1-3)]Man
# How it was run: as §1
# [43] = molecular target: Man(a1-3)[Man(a1-6)]Man
# How it was run: as §1
# [44] = molecular target: Man(a1-3)[Man(a1-6)]Man(a1-6)[Man(a1-2)Man(a1-3)]Man(b1-4)GlcNAc(b1-4)GlcNAc
# How it was run: as §1
# [45] = molecular target: Man(a1-3)[Man(a1-6)]Man(a1-6)[Man(a1-3)]Man
# How it was run: as §1
# [46] = molecular target: Neu5Ac(a2-3)Gal
# How it was run: as §1
# [47] = molecular target: Neu5Ac(a2-3)Gal(b1-3)GalNAc(b1-4)[Neu5Ac(a2-8)Neu5Ac(a2-3)]Gal(b1-4)Glc
# How it was run: as §1
# [48] = molecular target: Neu5Ac(a2-3)Gal(b1-4)GlcNAc
# How it was run: as §1
# [49] = molecular target: Neu5Ac(a2-3)Gal(b1-4)GlcNAc(b1-2)Man(a1-3)[GlcNAc(b1-2)Man(b1-4)GlcNAc(b1-2)Man(a1-6)]Man(b1-4)GlcNAc(b1-4)GlcNAc
# How it was run: as §1
# [50] = molecular target: Neu5Ac(a2-3)Gal(b1-4)GlcNAc(b1-3)Gal(b1-4)GlcNAc(b1-3)Gal(b1-4)GlcNAc
# How it was run: as §1
# [51] = molecular target: Neu5Ac(a2-6)GlcNAc(b1-4)GlcNAc(b1-4)GlcNAc
# How it was run: as §1
# [52] = molecular target: Neu5Ac9Ac(a2-3)Gal(b1-4)GlcNAc
# How it was run: as §1
# [53] = molecular target: Neu5Ac9Ac(a2-6)Gal(b1-4)GlcNAc
# How it was run: as §1
binder,measurement,setting,value
Mnn9-2N3 (Aspergillus fumigatus) (protein) MAVARRMRRTNPITLLLAAILAIGFFIFVLSPSTTSASPVKAGSASSSSTSQQRREDNAAENPLSPPTKPFFKSQPVRHDGQQAPPPVVQYNLNQLSSTSTSAANGERILILTPMARFVPEYWDNVVKLTYPHELISIGFIIPKNKEGNAALAALEAAIAKTQSGPIDKRFASISILRQDFEPPLQSQDEKERHKISNQKARRESMSRARNSLLFTTLGPATAWVLWLDADIVETPPTLIQDLTAHDHPVLVPNCYQRYYNSEKKKMDVRPYDYNSWIDSSTAQSMAAEMGPDEILLEGYAEMPTYRTLMAHLADTANPNPKKVIELDGVGGTALMVKAEVHRDGAMFPAFPFYHLVETEGFAKMAKRLGYSVYGLPDYFVSRNFFFFFFFFFFG,glycan array binding signal (z-score),[1],-2.43
same,glycan array binding signal (z-score),[2],-0.789
same,glycan array binding signal (z-score),[3],2.97
same,glycan array binding signal (z-score),[4],-0.456
same,glycan array binding signal (z-score),[5],-1.34
same,glycan array binding signal (z-score),[6],-0.217
same,glycan array binding signal (z-score),[7],0.123
same,glycan array binding signal (z-score),[8],-2.19
same,glycan array binding signal (z-score),[9],-1.47
same,glycan array binding signal (z-score),[10],0.808
same,glycan array binding signal (z-score),[11],2.59
same,glycan array binding signal (z-score),[12],2.12
same,glycan array binding signal (z-score),[13],-0.055
"ConA (Canavalia ensiformis), P02866 (protein) MAISKKSSLFLPIFTFITMFLMVVNKVSSSTHETNALHFMFNQFSKDQKDLILQGDATTGTDGNLELTRVSSNGSPQGSSVGRALFYAPVHIWESSAVVASFEATFTFLIKSPDSHPADGIAFFISNIDSSIPSGSTGRLLGLFPDANVIRNSTTIDFNAAYNADTIVAVELDTYPNTDIGDPSYPHIGIDIKSVRSKKTAKWNMQNGKVGTAHIIYNSVDKRLSAVVSYPNADSATVSYDVDLDNVLPEWVRVGLSASTGLYKETNTILSWSFTSKLKSNEIPDIATVV",glycan array binding signal (z-score),[14],-0.286
same,glycan array binding signal (z-score),[15],-0.189
same,glycan array binding signal (z-score),[16],-0.056
same,glycan array binding signal (z-score),[17],-0.278
same,glycan array binding signal (z-score),[18],-0.245
same,glycan array binding signal (z-score),[19],-0.279
same,glycan array binding signal (z-score),[20],-0.245
same,glycan array binding signal (z-score),[21],0.087
same,glycan array binding signal (z-score),[22],-0.274
same,glycan array binding signal (z-score),[23],-0.129
same,glycan array binding signal (z-score),[24],-0.225
same,glycan array binding signal (z-score),[25],-0.192
same,glycan array binding signal (z-score),[26],0.311
same,glycan array binding signal (z-score),[27],-0.211
same,glycan array binding signal (z-score),[28],-0.196
same,glycan array binding signal (z-score),[29],-0.24
same,glycan array binding signal (z-score),[30],-0.228
same,glycan array binding signal (z-score),[31],-0.208
same,glycan array binding signal (z-score),[32],-0.214
same,glycan array binding signal (z-score),[33],-0.201
same,glycan array binding signal (z-score),[34],-0.108
same,glycan array binding signal (z-score),[35],-0.317
same,glycan array binding signal (z-score),[36],-0.264
same,glycan array binding signal (z-score),[37],-0.088
same,glycan array binding signal (z-score),[38],4.9
same,glycan array binding signal (z-score),[39],3.94
same,glycan array binding signal (z-score),[40],7.48
same,glycan array binding signal (z-score),[41],3.33
same,glycan array binding signal (z-score),[42],7.39
same,glycan array binding signal (z-score),[2],4.46
same,glycan array binding signal (z-score),[43],5.51
same,glycan array binding signal (z-score),[44],4.75
same,glycan array binding signal (z-score),[45],4.27
same,glycan array binding signal (z-score),[46],-0.283
same,glycan array binding signal (z-score),[47],-0.248
same,glycan array binding signal (z-score),[48],-0.29
same,glycan array binding signal (z-score),[49],-0.041
same,glycan array binding signal (z-score),[50],-0.269
same,glycan array binding signal (z-score),[51],-0.184
same,glycan array binding signal (z-score),[52],-0.009
same,glycan array binding signal (z-score),[53],-0.243
